We go through eight compounds from PubChem BioAssay (Tox21).

Values without a mark were called inactive. Records with an inconclusive call do not appear. The source made the active and inactive calls. Unless noted, calls come from the whole dose curve; as a rule, active = well fitted curve in the direction sought with a large enough effect in the repeat runs; inconclusive = weak or mixed curves; inactive = no such curve, though single readings can be large; an effect the other way counts as inactive or inconclusive.

Experiment [1] in a line: A CellTox Green Cytotoxicity Assay to monitor cytotoxicity in HEK293 cells - 8 hour (AID 1224884). Note: nearly all actives have a fitted effect of over 35% in size. In short, it runs like this:
(§1)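 Homogeneous no-lysis format: HEK293 cell suspension mixed with CellTox Green reagent, seeded, incubated 5 h at 37 C/5% CO2, then dosed by pintool with compound in DMSO.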

The nature of experiment [2]: qHTS RealTime-Glo MT Cell Viability Assay in HepG2 cells - 16 hour (AID 1224885). Note: nearly all actives have a fitted effect of over 50% in size. In short, it runs like this:
(§2)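 Tox21 10K library screened in qHTS format on HepG2 cells carrying RealTime-Glo reagents. Compounds were added after a 5 h preincubation, and the luminescent signal from continuous culture was measured repeatedly during 40 h treatment.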
(In general: Quantitative high-throughput screening tests each substance at several concentrations.)

Experiment [3] can be described thus: qHTS RealTime-Glo MT Cell Viability Assay in HEK293 cells - 24 hour (AID 1224886). Note: top concentration of the series differs between compounds; nearly all actives have a fitted effect of over 50% in size. In short, it runs like this: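 Luminescence generated by NanoLuc from substrate produced by living HEK293 cells served as the viability signal. Each value reflects the reading at its stated time point during continuous 40 h compound exposure at 37 C.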
Experiment [4] can be described thus: A CellTox Green Cytotoxicity Assay to monitor cytotoxicity in HEK293 cells - 16 hour (AID 1224888). Note: nearly all actives have a fitted effect of over 35% in size. In outline: as §1
Experiment [5] in a line: qHTS RealTime-Glo MT Cell Viability Assay in HepG2 cells - 0 hour (AID 1224889). Note: nearly all actives have a fitted effect of over 50% in size. In short, it runs like this:
as §2

A short description of experiment [6]: A CellTox Green Cytotoxicity Assay to monitor cytotoxicity in HepG2 cells - 8 hour (AID 1224890). Note: nearly all actives have a fitted effect of over 45% in size. In outline: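 Fluorescent DNA-binding dye, 600 HepG2 cells/well, 5 h preincubation then compound in DMSO; same plates read at 0–40 h, 37 C.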
Experiment [7] is described as follows: qHTS assay to identify small molecule antagonists of the estrogen receptor alpha (ER-alpha) signaling pathway using the BG1 cell line in the presence of 0.1 nM 17-beta-estradiol - cell viability counter screen (AID 1259241). Note: nearly all actives have a fitted effect of over 40% in size. In outline: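 Viability in VM7Luc4E2 cells after 22 hr compound exposure under 0.1 nM 17beta-estradiol stimulation, by CellTiter-Fluor.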

Experiment [8] can be described thus: qHTS assay to identify small molecule antagonists of the androgen receptor (AR) signaling pathway using the MDA cell line in the presence of 0.5 nM R1881 - cell viability counter screen (AID 1259242). Note: nearly all actives have a fitted effect of over 45% in size. In short, it runs like this:
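Human breast carcinoma MDA-kb2 cells, cultured without CO2, receive compounds alongside 0.5 nM (final) R1881 agonist. After 16 hr at 37C, viability is taken as live-cell protease signal.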

In experiment [9] the target is Estrogen receptor (Homo sapiens) (UniProt P03372). Briefly: qHTS assay to identify small molecule antagonists of the estrogen receptor alpha (ER-alpha) signaling pathway using the BG1 cell line in the presence of 0.1 nM 17-beta-estradiol (AID 1259244). Note: nearly all actives have a fitted effect of over 50% in size. In short, it runs like this:
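Seeding of stripped-serum-adapted VM7Luc4E2 cells, 24 h attachment, compound transfer, then 0.1 nM final 17beta-estradiol; after 22 h incubation, ONE-Glo reagent and luminescence reading.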

A short description of experiment [10]: qHTS assay to identify small molecule HDAC inhibitors (AID 1259364).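 Note: wild-type HCT-116 cells with endogenous class I/II HDAC activity; top concentration of the series differs between compounds; nearly all actives have a fitted effect of over 45% in size.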 In short, it runs like this: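 After a 2 hr compound incubation (37C, 5% CO2), HCT-116 cells seeded at 1,500/well the day before received HDAC-Glo reagent; signal read as luminescence after 30 min at room temperature.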
Experiment [11] can be described thus: qHTS assay to identify small molecule HDAC inhibitors - cell viability counter screen (AID 1259365). In short, it runs like this: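 Cytotoxicity was gauged in wild-type HCT-116 cells after a brief 2hr treatment with DMSO-dissolved compounds at 37C and 5% CO2, using CellTiter-Glo luminescence developed for 30min at room temperature.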
A short description of experiment [12]: qHTS assay to identify small molecule agonists of the sonic hedgehog signaling (Shh) pathway - cell viability counter screen (AID 1259366). Note: nearly all actives have a fitted effect of over 50% in size. Note: potency is the fitted concentration of half-maximal effect. In outline: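 Stable Gli1-Luc NIH/3T3 clone, 2,000 cells/well. Compound exposure 24hr at 37C. Read-out: CellTiter-Fluor fluorescence.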
Experiment [13] can be described thus: qHTS assay to identify small molecule antagonists of the sonic hedgehog signaling (Shh) pathway - cell viability counter screen (AID 1259367). Note: nearly all actives have a fitted effect of over 55% in size. Note: potency is the fitted concentration of half-maximal effect. In outline:
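Cytotoxicity was assessed in parallel with Shh reporter activity by measuring live-cell protease fluorescence (CellTiter-Fluor) in NIH/3T3 cells stably carrying Gli1-Luc, treated with compound under conditioned medium stimulation for 23 hr plus 1 hr reagent incubation.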

Experiment [14] is described as follows: qHTS assay to identify small molecule agonists of the sonic hedgehog signaling (Shh) pathway (AID 1259368; calls by dose curve;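 note: NIH/3T3-derived 3T3Gli1-Luc cells carrying a stable Gli1-driven firefly luciferase reporter; series mostly up to about 92 µM; nearly all actives have a fitted effect of over 15% in size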). In outline: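 Stable NIH/3T3 Gli1-Luc reporter clone; 24 hr cpd exposure after a 4 hr settling period; luminescence endpoint.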
Experiment [15] is described as follows: qHTS assay to identify small molecule antagonists of the sonic hedgehog signaling (Shh) pathway (AID 1259369; calls by dose curve; note: nearly all actives have a fitted effect of over 45% in size; note: potency is the fitted concentration of half-maximal effect). In outline:
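Gli1 transcriptional reporter (firefly Luc) in NIH/3T3 background, conditioned-medium activated. 24hr exposure, luminescence endpoint.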

The target in experiment [16] is Androgen receptor (Homo sapiens) (UniProt P10275). Briefly: qHTS assay to identify small molecule antagonists of the androgen receptor (AR) signaling pathway using the MDA cell line in the presence of 0.5 nM R1881 (AID 1259243). Note: nearly all actives have a fitted effect of over 50% in size. Note: potency is the fitted concentration of half-maximal effect. In short, it runs like this: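 Cells: MDA-kb2 (MMTV-luc). Stimulus: 0.5 nM R1881. Time: 16 hr, 37C, no CO2. Detection: ONE-Glo luminescence after 30 min at RT.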

Experiment [17] is described as follows: qHTS assay to identify small molecule phospholipidosis (PLD) inducers (AID 1259344; active = well fitted curve in the direction sought with a large enough effect; an effect the other way counts as inactive or inconclusive). In short, it runs like this: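 Cells (HepG2, 900 per well) attach for 4 h, receive LipidTOX Red and compound together, incubate 24 h at 37 C, are fixed 30 min with paraformaldehyde/Hoechst, then imaged at one site per well.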
The target in experiment [18] is Estrogen receptor beta (Homo sapiens) (UniProt Q92731). Briefly: qHTS assay to identify small molecule agonists of the estrogen receptor beta (ER-beta) signaling pathway (AID 1259377; active = well fitted activation curve with a large enough effect in the signal ratio in the repeat runs, not every such curve was filed as active; the % refers to the signal ratio). In short, it runs like this: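 Measured by fluorescence intensity from a B/G FRET beta-lactamase substrate (2 h, room temperature) in ER-beta-UAS-bla HEK293T cells treated with DMSO-dissolved compounds for 16 hr at 37C and 5% CO2.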

Experiment [19] shares this target. Briefly: qHTS assay to identify small molecule antagonists of the estrogen receptor beta (ER-beta) signaling pathway (AID 1259378; active = well fitted inhibition curve with a large enough effect in the signal ratio in the repeat runs, not every such curve was filed as active; the % refers to the signal ratio). In outline: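 ER-beta-UAS-bla HEK293T (GripTite) cells in 2% charcoal-stripped FBS medium were preincubated 6 hr at 37C, dosed with compound, then stimulated with 1 nM E2 (final) for 16 hr; beta-lactamase reporter read by B/G FRET fluorescence after 2 hr substrate loading.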

Experiment [20] is described as follows: qHTS RealTime-Glo MT Cell Viability Assay in HEK293 cells - 8 hour (AID 1224887). In short, it runs like this:
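Measured as luminescence from the same continuously cultured HEK293 wells at successive time points (0, 8, 16, 24, 32, 40 h) after compound addition. Reagent present from seeding; dosing at 5 h; incubation 37 C.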
% is set by controls: 0 for no effect and ±100 for the full control effect.

Chain of Estrogen receptor (Homo sapiens) (P03372 whole entry, looked up): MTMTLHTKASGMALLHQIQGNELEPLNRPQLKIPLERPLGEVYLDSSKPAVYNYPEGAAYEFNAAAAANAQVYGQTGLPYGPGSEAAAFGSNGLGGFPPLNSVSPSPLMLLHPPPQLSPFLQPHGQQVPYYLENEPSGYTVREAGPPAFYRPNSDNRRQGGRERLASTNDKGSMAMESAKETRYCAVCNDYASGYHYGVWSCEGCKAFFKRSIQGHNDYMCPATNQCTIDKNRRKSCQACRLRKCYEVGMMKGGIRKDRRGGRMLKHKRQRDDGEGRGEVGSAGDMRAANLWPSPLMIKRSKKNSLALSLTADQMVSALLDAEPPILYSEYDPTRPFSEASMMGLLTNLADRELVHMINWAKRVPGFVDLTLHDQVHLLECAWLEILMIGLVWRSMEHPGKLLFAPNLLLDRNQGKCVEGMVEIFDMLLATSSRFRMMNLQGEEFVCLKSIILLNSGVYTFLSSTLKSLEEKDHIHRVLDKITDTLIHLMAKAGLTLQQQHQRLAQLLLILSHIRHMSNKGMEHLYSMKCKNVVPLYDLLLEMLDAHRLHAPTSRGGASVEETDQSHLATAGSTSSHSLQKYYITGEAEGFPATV
Chain of Androgen receptor (Homo sapiens) (P10275 whole entry, looked up): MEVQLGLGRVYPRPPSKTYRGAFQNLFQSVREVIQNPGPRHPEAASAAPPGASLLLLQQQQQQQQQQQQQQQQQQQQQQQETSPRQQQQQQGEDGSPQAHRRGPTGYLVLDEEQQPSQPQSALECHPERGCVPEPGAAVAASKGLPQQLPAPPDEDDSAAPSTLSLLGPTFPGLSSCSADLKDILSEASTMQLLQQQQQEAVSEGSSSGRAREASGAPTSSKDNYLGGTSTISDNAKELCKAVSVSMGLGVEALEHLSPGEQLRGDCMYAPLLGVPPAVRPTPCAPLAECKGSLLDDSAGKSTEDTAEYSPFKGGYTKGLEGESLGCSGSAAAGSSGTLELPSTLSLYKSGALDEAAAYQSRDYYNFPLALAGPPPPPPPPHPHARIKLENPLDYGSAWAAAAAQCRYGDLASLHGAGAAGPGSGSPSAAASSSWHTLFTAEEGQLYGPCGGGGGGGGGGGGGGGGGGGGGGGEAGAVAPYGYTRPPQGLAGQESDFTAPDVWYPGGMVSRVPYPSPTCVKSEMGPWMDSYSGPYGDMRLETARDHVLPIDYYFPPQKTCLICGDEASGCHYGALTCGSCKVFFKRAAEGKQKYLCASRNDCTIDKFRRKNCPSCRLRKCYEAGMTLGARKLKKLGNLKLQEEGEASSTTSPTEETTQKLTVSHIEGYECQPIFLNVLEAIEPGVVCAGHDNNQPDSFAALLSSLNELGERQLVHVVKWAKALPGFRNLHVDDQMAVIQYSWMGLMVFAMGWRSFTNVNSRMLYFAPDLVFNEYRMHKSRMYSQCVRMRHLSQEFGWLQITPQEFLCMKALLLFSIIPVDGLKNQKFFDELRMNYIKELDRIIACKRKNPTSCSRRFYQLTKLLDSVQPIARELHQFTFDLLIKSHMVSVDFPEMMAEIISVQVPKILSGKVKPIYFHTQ
Chain of Estrogen receptor beta (Homo sapiens) (Q92731 whole entry, looked up): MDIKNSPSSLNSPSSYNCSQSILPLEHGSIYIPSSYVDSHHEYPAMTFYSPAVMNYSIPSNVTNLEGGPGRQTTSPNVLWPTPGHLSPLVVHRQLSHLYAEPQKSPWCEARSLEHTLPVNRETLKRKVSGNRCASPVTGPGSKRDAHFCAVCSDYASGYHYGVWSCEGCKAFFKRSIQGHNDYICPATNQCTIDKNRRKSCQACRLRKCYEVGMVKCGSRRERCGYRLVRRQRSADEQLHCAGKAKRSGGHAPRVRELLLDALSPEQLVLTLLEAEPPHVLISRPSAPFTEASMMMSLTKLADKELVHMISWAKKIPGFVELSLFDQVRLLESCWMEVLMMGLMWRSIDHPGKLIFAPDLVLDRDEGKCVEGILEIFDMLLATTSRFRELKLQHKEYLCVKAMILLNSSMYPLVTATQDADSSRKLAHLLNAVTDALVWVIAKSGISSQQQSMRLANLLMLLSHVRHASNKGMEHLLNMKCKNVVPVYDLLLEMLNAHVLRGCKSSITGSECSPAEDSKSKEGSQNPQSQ

Take `CC(=O)CC(N)=O`: the Potency result in [1], in experiment [2], in experiment [3], in experiment [4], in experiment [5] and in [6] was “inactive” in each case. The Potency result in [7], in experiment [8], in [9], in experiment [10], in experiment [11] and in experiment [12] was “inactive” each time. The Potency result in experiment [13], in experiment [14] and in experiment [15] was “inactive” each time.

With `CCCCCCCCCCCCCCCCC(C(=O)O)C(O)(CC(=O)O)C(=O)O` (stereo not given), the Potency entry in [1], in [2], in experiment [3], in [4], in [5] and in experiment [6] was “inactive” in each case. The Potency result in experiment [7], in [8], in experiment [16], in [9], in experiment [17] and in [10] was “inactive” in each case. Further, the Potency result in experiment [13], in [14], in [15] and in [19] was “inactive” in each case. Further, in experiment [18], the compound was classed as inactive.

Take `CCCCCCCCCCCCS(=O)(=O)Cl`: the cytotoxicity increase in [1] was -0.511% [at 15.8 µM]; in experiment [6], -21% [at 15.8 µM]. In experiment [2], the activity change, negative = cytotoxic was 1.02% [at 15.8 µM]. In addition, the activity change, negative = cytotoxicity in experiment [3] was 12.2% [at 15.8 µM]; in experiment [5], -8.49% [at 15.8 µM]; in experiment [7], -4% [at 19 µM]; in [11], -1.8% [at 19 µM]. Also, the activity change in experiment [4] is 2.57% [at 15.8 µM, stronger effect = higher value]; in experiment [14], 0.0807% [at 18.9 µM, stronger effect = higher value]. Moreover, the values for the viability change, negative = cytotoxic in experiment [8], in [12] and in [13] were -2.53% [at 19 µM], -2.48% [at 19 µM] and -1.82% [at 19 µM], respectively. In addition, the activity, negative = inhibition in [16] was 0.127% [at 19 µM]; in [19], -20.1% [at 19 µM]. The activity change, negative = inhibition is -0.19% [at 19 µM] in experiment [10] and 18.4% [at 19 µM] in experiment [15].

As for `c1ccc2cc3c4ccccc4c4ccccc4c3cc2c1`, the Potency result in experiment [1], in [2], in experiment [3], in experiment [4], in experiment [5] and in experiment [6] was “inactive” throughout. Further, the Potency entry in experiment [7], in [8], in experiment [10], in experiment [12], in experiment [13] and in [14] was “inactive” each time. Besides, the Potency result in experiment [15] and in experiment [19] was “inactive” in each case. In [18], the outcome was inactive.

Turning to `CN1CC[C@H](c2c(O)cc(O)c3c(=O)cc(-c4ccccc4Cl)oc23)[C@H](O)C1`, the Potency result in experiment [1], in experiment [2], in [20], in [4], in [5] and in experiment [6] was “inactive” throughout. Also, the Potency result in experiment [7], in experiment [8], in [10], in experiment [11] and in [14] was “inactive” throughout. In addition, the Potency in [16] was 94.4 nM (active); in experiment [12], 376 nM (active); in [13], 298 nM (active); in experiment [15], 47.3 nM (active). Further, in experiment [18], the outcome was inactive.

For `Cc1ccc(N=Nc2c(O)ccc3ccccc23)c(C)c1`, the Potency entry in experiment [1], in experiment [2], in experiment [3], in experiment [4], in experiment [5] and in [6] was “inactive” throughout. The Potency result in experiment [16], in [9], in [10], in experiment [14] and in experiment [15] was “inactive” throughout.

For `C=CC(=O)OCC(Br)CBr` (stereo not given), the Potency entry in experiment [1], in [2], in [20], in [4], in experiment [5] and in experiment [6] was “inactive” throughout. Also, the Potency result in experiment [7], in experiment [8], in [16], in [9], in experiment [10] and in experiment [11] was “inactive” in each case. The Potency result in experiment [13], in experiment [14] and in experiment [19] was “inactive” in each case. Besides, the compound was called inactive in experiment [18].

`CC(C)=CCC[C@H](C)CC=O`: the Potency result in experiment [1], in experiment [2], in experiment [3], in [20], in experiment [5] and in [6] was “inactive” each time. The Potency result in experiment [7], in experiment [8], in experiment [10], in experiment [11], in [12] and in experiment [13] was “inactive” each time. Moreover, the Potency entry in [14] and in experiment [15] was “inactive” in each case.
